This is a sample that favours compounds with a hit; in the whole collection about 0.51% have one here.
E coli growth-1: reduces bacterial viability in AddAB counter-screen. E. coli V3065 growth, OD600 absorbance, 18 h. inhibition, % at 11.9 µM. 0.27% of 330,000 active. AID 449728;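 active = inhibition above the campaign's mean inhibition across all tested compounds plus 3 SD, cut at about 9.9% in these data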;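 note: uninfected addAB+ strain grown without phage in ampicillin broth; 0% = DMSO wells and 100% = ciprofloxacin 0.95 µg/ml wells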
AddAB inh: less growth of phage-infected E. coli with AddAB | E. coli expressing H. pylori AddAB, absorbance growth | inhibition, % at 11.9 µM | 0.29% of 330,000 active | AID 435030; in the data active = inhibition above about 12%;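 note: 0% = vehicle wells of infected cells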
E coli growth-2: inhibitors of Escherichia coli growth. OD600, 23 h; stronger effect = lower value. OD600 absorbance (concentration not given with the values). AID 1053175. 0.21% of 330,000 active;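 active = OD600 absorbance below the run mean of sample wells minus 3.6 SD, in any replicate, cut at about 0.56 in these data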
phage Ecoli inh: E. coli growth loss with phage present; growth absorbance; inhibition, % at 11.9 µM; 0.26% of 360,000 active; AID 651602; in the data active = inhibition above about 11%
Tat export inh: blocks Tat-dependent protein export in E. coli; AID 488895; inhibition, % at 10 µM; 0.036% of 340,000 active; E. coli MC4100 TorA-mCherry Tat export, fluorescence;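 active = mean replicate inhibition at least 50% and at least half of replicates individually reaching 50%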;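 note: exported cargo escapes ClpAP degradation while cytoplasmic cargo is degraded and loses fluorescence; 0% = median of neutral control wells and 100% = median of NaSCN control wells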
* hit, by the source's call.

Results for Cc1ccccc1Nc1nc(NCc2ccco2)c2ccccc2n1 ?
E coli growth-1: 7; AddAB inh: 3; E coli growth-2: 0.49*; phage Ecoli inh: -1; Tat export inh: -10

How did COc1ccc(NC(=O)NNC(=O)c2ccc3ccccc3c2O)c(OC)c1 do in these assays?
E coli growth-1: 7; AddAB inh: 10; E coli growth-2: 0.71; phage Ecoli inh: 12*; Tat export inh: 6

What do the screens show for `CC(C(=O)NC1C(=O)N2C(C(=O)O)=C(CSc3nnnn3C)CSC12)n1cc(Br)cn1` (centres undefined)?
E coli growth-1: -2; AddAB inh: -2; E coli growth-2: 0.51*; phage Ecoli inh: 5; Tat export inh: -11

Results for O=C(Nc1ccccc1)Nc1ccc(Cl)c([N+](=O)[O-])c1 ?
E coli growth-1: 6; AddAB inh: 7; E coli growth-2: 0.48*; phage Ecoli inh: 3; Tat export inh: -4

Results for COc1ccc(S(=O)(=O)Nc2cccc3c2OC(CN(C)S(=O)(=O)c2cn(C)cn2)C(C)CN(C(C)CO)C3=O)cc1 (centres undefined) ?
E coli growth-2: 0.68

How did COc1ccccc1NC(=O)CSc1ccc(-c2ccccn2)nn1 do in these assays?
E coli growth-1: 9; AddAB inh: 11; E coli growth-2: 0.7; phage Ecoli inh: 12*; Tat export inh: 1

Results for COc1ccc(NC(=O)NNC(=O)c2cc3ccccc3cc2O)cc1 ?
E coli growth-1: 10*; AddAB inh: 12; E coli growth-2: 0.68; phage Ecoli inh: 9; Tat export inh: -6

How did Cc1ccc(-n2[nH]c(C)c(C=Nc3ccc(S(=O)(=O)Nc4nccs4)cc3)c2=O)cc1 do in these assays?
E coli growth-1: 9; AddAB inh: 13*; E coli growth-2: 0.66

Results for NC(N)=N/N=C/c1ccccc1Cl ?
E coli growth-1: 13*; AddAB inh: inactive; phage Ecoli inh: inactive; Tat export inh: -3

What do the screens show for `c1ccc(N2CCN(c3nc(NCc4ccco4)c4ccccc4n3)CC2)cc1`?
E coli growth-1: 0; AddAB inh: 7; E coli growth-2: 0.7; phage Ecoli inh: 2; Tat export inh: 0

How did Cc1c(NC(=O)COc2ccc3ccccc3c2)c(=O)n(-c2ccccc2)n1C do in these assays?
E coli growth-1: 2; AddAB inh: 2; E coli growth-2: 0.52*; phage Ecoli inh: 2

What do the screens show for `CC(=NNC(=O)C(C)Sc1ccccc1)c1ccc([N+](=O)[O-])cc1` (centres undefined)?
E coli growth-2: 0.65

What do the screens show for `O=C(Nc1ccccc1)C1=CC(C2CCCCC2)CC(OCc2ccc(CO)cc2)O1` (centres undefined)?
E coli growth-2: 0.7

How did Oc1c(CN2CCCCC2)cc(Br)c2cccnc12 do in these assays?
E coli growth-1: 1; AddAB inh: 4; E coli growth-2: 0.17*; phage Ecoli inh: 9; Tat export inh: 2

How did Cn1c(SCC(=O)NN=Cc2ccc(O)c(O)c2)nc2ccccc21 do in these assays?
E coli growth-2: 0.68

Results for C#CCOCCOCCOCCNc1nc(N2CCN(C(=O)CCCCCCCCCCNC(=O)C(CCSC)n3cc(CCO)nn3)CC2)nc(N2CCN(C(=O)CCCCCCCCCCNC(=O)C(CCC(=O)O)n3cc(CCCCCN)nn3)CC2)n1 (centres undefined) ?
E coli growth-2: 0.67

What do the screens show for `COCCNC(=O)[C@@]1(C)C=CC(Cc2ccccc2)N1C(=O)c1ccccc1` (some centres undefined)?
E coli growth-2: 0.7

What do the screens show for `O=C(CN1CCCc2ccccc21)N/N=C/c1ccccc1`?
E coli growth-1: -2; AddAB inh: 3; phage Ecoli inh: 3; Tat export inh: 10

What do the screens show for `Cc1cccnc1Nc1nc(-c2ccccn2)cs1`?
E coli growth-1: 2; AddAB inh: 3; E coli growth-2: 0.5*; phage Ecoli inh: 3; Tat export inh: -3

What do the screens show for `O=S1(=O)CCOCC(Cc2ccccc2)N1Cc1ccc(F)cc1` (centres undefined)?
E coli growth-2: 0.66

Results for CCN1/C(=C\c2ccc3cc(C)ccc3[n+]2CC)Sc2cc(C)c(C)cc21 ?
E coli growth-2: 0.21*; phage Ecoli inh: 8; Tat export inh: 2

What do the screens show for `Cc1nnc(NC(=O)CSc2ccc(-c3ccccn3)nn2)s1`?
E coli growth-1: 9.9*; AddAB inh: 9; E coli growth-2: 0.62

Results for CCn1cc(C(=O)N2CCN(c3ccc([N+](=O)[O-])cc3)CC2)c(=O)c2ccc(C)nc21 ?
E coli growth-1: 2; AddAB inh: 1; E coli growth-2: 0.72; phage Ecoli inh: 3; Tat export inh: -7

How did COC(=O)NN=Cc1ccc([N+](=O)[O-])o1 do in these assays?
E coli growth-2: 0.051*

What do the screens show for `CCCC(c1nnnn1CS(=O)(=O)c1ccc(C)cc1)N1CCN(c2ccccc2)CC1` (centres undefined)?
E coli growth-1: 3; AddAB inh: -1; E coli growth-2: 0.77; phage Ecoli inh: 3; Tat export inh: 13

Results for CCn1cc(C(=O)O)c(=O)c2cc(F)c(N/N=C/c3ccccc3)cc21 ?
E coli growth-1: -1; AddAB inh: 2; phage Ecoli inh: 1; Tat export inh: 0

What do the screens show for `CCCn1c(NC(=O)c2cccc(C)c2C)nc2ccccc21`?
E coli growth-1: -4; AddAB inh: -2; E coli growth-2: 0.67; Tat export inh: 8

Results for CC[C@@H](C(=O)[C@@H](C)[C@@H](O)[C@H](C)[C@@H]1O[C@@H]([C@@H](CC)C(=O)O)CC[C@@H]1C)[C@H]1O[C@]2(C=C[C@@H](O)[C@]3(CC[C@@](C)([C@H]4CC[C@](O)(CC)[C@H](C)O4)O3)O2)[C@H](C)C[C@@H]1C ?
phage Ecoli inh: 12*; Tat export inh: 9

What do the screens show for `Cc1ccc(-n2[nH]c(C)c(C=Nc3ccc(S(=O)(=O)Nc4nccs4)cc3)c2=O)cc1C`?
E coli growth-1: 8; AddAB inh: 11; E coli growth-2: 0.64; phage Ecoli inh: 9; Tat export inh: -6

How did NC(N)=NN=Cc1ccc(OCc2ccc(Cl)cc2Cl)cc1 do in these assays?
E coli growth-2: 0.048*

Results for Cc1cc(C(F)F)nn1CC(=O)NC1C(=O)N2C(C(=O)O)=C(CSc3nnnn3C)CSC12 (centres undefined) ?
E coli growth-1: 4; AddAB inh: 5; E coli growth-2: 0.19*; phage Ecoli inh: 3; Tat export inh: -8

How did O=C(CN(Cc1ccc(F)cc1)C(=O)CNS(=O)(=O)c1ccc(F)cc1)NCC1CCCO1 (centres undefined) do in these assays?
E coli growth-1: 1; AddAB inh: 1; E coli growth-2: 0.68; phage Ecoli inh: 0; Tat export inh: -1

What do the screens show for `CO[C@@]12[C@@H]3N[C@@H]3CN1C1=C(C(=O)C(N)=C(C)C1=O)[C@@H]2COC(N)=O`?
phage Ecoli inh: 9; Tat export inh: 67*

Results for Cc1nnc(SCC2=C(C(=O)O)N3C(=O)C(NC(=O)c4cccc(F)c4F)C3SC2)s1 (centres undefined) ?
E coli growth-1: 0; AddAB inh: 0; E coli growth-2: 0.7; phage Ecoli inh: 3; Tat export inh: -2

What do the screens show for `CNCC(CC1CCCCC1)NCC(Cc1ccccc1)NCCC12CC3CC(CC(C3)C1)C2` (centres undefined)?
E coli growth-2: 0.06*

What do the screens show for `O=C(CNC(=O)c1ccc2c(c1)OCCO2)NN=Cc1ccc(O)cc1O`?
E coli growth-2: 0.67

What do the screens show for `O=C(CC(=O)c1cc(Cl)ccc1O)c1ccccc1`?
E coli growth-1: -2; AddAB inh: -3; E coli growth-2: 0.48*; phage Ecoli inh: -3; Tat export inh: -14
